The record followed here is PubChem BioAssay AID2685 (National Center for Advancing Translational Sciences (NCATS), 2010).

The structures appear in SMILES notation. Hit rate of the full screen: of about 320,000 compounds, about 2,100 (0.66%) were called active. Roughly 53% stayed inconclusive and do not appear here. Calls follow the shape of the dose curve; as a rule, active = well fitted inhibition curve with a large enough effect in the signal ratio, with a control signal flat (not every such curve was filed as active); inconclusive = small, poorly fitted or top-dose-only effect, or effect the other way, or a change in a side signal; inactive = flat fitted curve, though single readings scatter; the % refers to the signal ratio. This excerpt belongs to a sample that is enriched for actives.
Potency is read from the fitted curve at half-maximal effect.

The experiment can be described thus: qHTS Assay for Lipid Storage Modulators in Drosophila S3 Cells.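 As to cell number change: cells counted by Cell Tracker Red CMTPX staining in the red channel.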 As to lipid storage change, negative = inhibition: % is scaled to controls: 0 for no effect and ±100 for the full control effect. As to conditions: BODIPY lipid droplet fluorescence, 18-24 h, cells fed with added oleic acid; cell number change: measured here: cell count max response; series mostly up to 46.1 µM; lipid storage change, negative = inhibition: at the top concentration. Put shortly: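 Laser-scanning cytometry quantifies lipid droplet accumulation (500–530 nm total intensity; droplet/cell object ratio) in oleic acid-fed (400 uM added) Drosophila S3 cells treated with a concentration series. 20 uM Triacsin C defined 100% inhibition.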
A general note: qHTS replaces the single test concentration by a dilution series.
Consider `COc1ccc(NC(=O)CCN2CCCCCC2)cc1`, for which the “lipid storage change, negative = inhibition” value is -1.99% (inactive) and the cell number change is -0.671%. The like results for `COCCNC(=O)CSc1nnc(NC(=O)C2CC(=O)N(c3ccccc3OC)C2)s1` (stereo not drawn) were, in that order, 10.5% (inactive) and 3.03%. The like results for `NS(=O)(=O)c1ccc(CNC(=O)CSc2nc3ccc(Cl)cc3[nH]2)cc1` were, in that order, -1.11% (inactive) and -16.1%. Taken in the same sequence, the figures for `N#CC(c1ccc(F)cc1)c1ccc(C(=O)c2ccccc2)cc1` (stereo not drawn) were -0.44% (inactive) and -0.0722%. On to `C=CCOc1ccc(C(=O)Nc2ccccc2C(=O)NCc2cccnc2)cc1`, for which the Potency is 3.26 µM (active) and the cell number change came to 18.4%. For the molecule `Cc1ccc(OCc2nnc(NC(=O)OCC(C)C)s2)c(C)c1`, the molecule was called inactive. Take `CC(=O)Nc1ccc(S(=O)(=O)Nc2cccc(-c3ccc4nncn4n3)c2)cc1`: the Potency was 0.731 µM (active) and the cell number change came to -19.1%.

For the molecule `CN1CCC(N(C)CC(O)c2ccccc2)CC1` (stereo not drawn), the molecule was classed as inactive and the cell number change is -4.15%. For the molecule `CC1NC2(C(=O)N(Cc3ccccc3)c3ccccc32)C2C(=O)N(c3ccccc3)C(=O)C12` (stereo not drawn), the molecule was called inactive. `CCc1nnc(NC(=O)C2CCN(S(=O)(=O)Cc3ccccc3)CC2)s1`: the call was inactive and the cell number change is -9.95%. As to `O=C(O)CC12CC3CC(C1)CC(n1ncc(NCc4ccc5c(c4)OCO5)c(Cl)c1=O)(C3)C2`, the outcome was inactive and the cell number change was 16.3%. On to `Cn1ccs/c1=N\S(=O)(=O)c1ccc(F)cc1`, for which the molecule was classed as inactive.

For `O=C(CCC(=O)N(CC(=O)NC1CCCCC1)Cc1cccs1)Nc1nccs1`, the “lipid storage change, negative = inhibition” value was 13.5% (inactive) and the cell number change came to -2.3%. The like results for `COc1cc(C(=O)OCC(=O)N2CCCCC2C)cc(NC(=O)c2cccs2)c1OC` (stereo not drawn) were, in that order, 2.46% (inactive) and 7.36%. The like results for `O=c1oc(-c2cc3ccccc3o2)nc2sc3c(c12)CCCC3` were, in that order, 0.767% (inactive) and -5.74%. As to `COCCN1C(=O)C(O)=C(C(=O)c2ccco2)C1c1cccc(Oc2ccccc2)c1` (stereo not drawn), the “lipid storage change, negative = inhibition” value was 3.16% (inactive) and the cell number change turned out to be 11.9%. For the molecule `COc1cc(Cl)cc(C(=O)O)c1OCC(=O)O`, the “lipid storage change, negative = inhibition” value is 7.31% (inactive) and the cell number change is 3.53%. Turning to `Cc1cc(C)n2nc(C(=O)NNC(=O)c3ccccc3)nc2n1`, the “lipid storage change, negative = inhibition” value was 9.61% (inactive) and the cell number change was 14%.

`CC1(C)CC(C(CC(=O)Nc2nccs2)c2ccccc2)CCO1` (stereo not drawn): the “lipid storage change, negative = inhibition” value is -0.125% (inactive) and the cell number change amounted to -3.73%. `Cc1ccc(NC(=O)N2CCCC(C(=O)O)C2)cc1` (stereo not drawn): the “lipid storage change, negative = inhibition” value is -5.95% (inactive) and the cell number change turned out to be -2.63%. The like results for `CCN1CCCC1CNC(=O)c1cn(C)c2ccc(S(=O)(=O)N3CCCCCC3)cc2c1=O` (stereo not drawn) were, in that order, -0.86% (inactive) and 3.92%. Taken in the same sequence, the figures for `COCCNC(=O)c1c(N)n(/N=C/c2ccc(F)cc2)c2nc3ccccc3nc12` were 3.89% (inactive) and 21.5%.

Take `Cc1cc(C(=O)NC2CCCCC2)c(C)n1-c1ccc(F)cc1`: the “lipid storage change, negative = inhibition” value is 6.96% (inactive) and the cell number change was 2.04%. Taken in the same sequence, the figures for `O=c1c2cnn(-c3ccccc3)c2ncn1Cc1ccccn1` were 9.36% (inactive) and 26.2%.

On to `C=CCn1c(=O)c(C(=O)Nc2ccccc2C)c(O)c2ccccc21`, for which the Potency was 18.4 µM (active) and the cell number change was -12.3%. `O=C(C#Cc1ccccc1)Nc1cccc(F)c1`: the Potency is 1.16 µM (active) and the cell number change is -19.6%.

With `Cn1cccc1C(=O)OCC(=O)Nc1cc(C(C)(C)C)nn1-c1ccccc1`, the “lipid storage change, negative = inhibition” value is 2.46% (inactive) and the cell number change was 10.4%. Regarding `CCC1CN(C(=O)N2CCC(C(=O)NCc3ccccc3C)CC2)c2ccccc2O1` (stereo not drawn), the Potency was 3.66 µM (active) and the cell number change was -0.59%. Take `Cc1ccccc1OCCNc1ccc(C(F)(F)F)cc1[N+](=O)[O-]`: the “lipid storage change, negative = inhibition” value is -9.82% (inactive) and the cell number change was -21%. With `O=C(CCS(=O)(=O)c1ccccc1)Nc1nc2cc3c(cc2s1)OCO3`, the molecule was called inactive and the cell number change is -2.46%. Take `O=C(Nc1ccc2c(c1)OCO2)C1CC(c2ccccc2O)=NO1` (stereo not drawn): the outcome was inactive and the cell number change was 19.9%. As to `CC(=O)NC12CC3CC(C1)CC(C(=O)Nc1nc4c(C)cccc4s1)(C3)C2`, the Potency is 5.8 µM (active) and the cell number change is -14.2%.

Take `COc1cccc(C(=O)Nc2nnc(S(=O)(=O)N3CCCC3)s2)c1`: the Potency is 4.11 µM (active) and the cell number change is -14.5%. As for `CCNc1nc(NCC)n2c(SCC(=O)O)nnc2n1`, the Potency was 29.1 µM (active) and the cell number change is -12%. `O=C(NN(C(=O)C1CC1)c1nc2ccccc2s1)C1CC1`: the “lipid storage change, negative = inhibition” value is 0.109% (inactive) and the cell number change is 4.43%. Turning to `COc1ccc(-c2onc3ccc(Cl)cc23)cc1`, the call was inactive. On to `COC(=O)C1(C(F)(F)F)N=C(C(F)(F)F)Nc2ccc(Cl)cc21` (stereo not drawn), for which the “lipid storage change, negative = inhibition” value was -2.99% (inactive) and the cell number change worked out at 5.94%. `COc1ccc(OC)c(NC(=O)CCN2C(=O)c3ccccc3C2=O)c1`: the molecule was classed as inactive and the cell number change was 23.6%. Regarding `COC(=O)CC(NC(=O)C1CC1)c1ccc2c(c1)OCO2` (stereo not drawn), the “lipid storage change, negative = inhibition” value is 4.85% (inactive).

On to `Cc1ccc(CS(=O)(=O)c2ncc(Cl)c(C(=O)Nc3ccc(OC(F)F)cc3)n2)cc1`, for which the Potency is 1.16 µM (active).

In the case of `Cc1cc(C)nc(CCNC(=O)C2CCC(=O)N(Cc3ccccc3F)C2)n1` (stereo not drawn), the “lipid storage change, negative = inhibition” value was 17.5% (inactive) and the cell number change was 14.5%. `O=C(c1ccccc1)N1CCN(CC(O)COc2ccc(Br)cc2)CC1` (stereo not drawn): the molecule was classed as inactive. For the molecule `COc1cccc(N2C(=O)C3CCCN3C2c2cccs2)c1` (stereo not drawn), the “lipid storage change, negative = inhibition” value is -10.3% (inactive). For `Cc1cc(Br)cc(C)c1NC(=O)c1ccc(C#N)cc1F`, the “lipid storage change, negative = inhibition” value was -22.4% (inactive) and the cell number change is 3.82%. For `O=c1c2nnn(-c3ccc(Br)cc3)c2ncn1Cc1ccccn1`, the “lipid storage change, negative = inhibition” value was 14.2% (inactive) and the cell number change was 17.2%.

As for `CCOC(=O)C1(Cc2ccccc2)CCN(Cc2cn[nH]c2-c2ccccc2)CC1`, the “lipid storage change, negative = inhibition” value was 14% (inactive) and the cell number change came out at 4.32%. Turning to `CCC(CC)NC(=O)Nc1ccc(C)cc1`, the “lipid storage change, negative = inhibition” value is 5.28% (inactive) and the cell number change is -11.1%.

With `c1ccc(CSc2nnc(-c3ccco3)o2)cc1`, the “lipid storage change, negative = inhibition” value is 21.4% (inactive) and the cell number change was found to be 29.7%.
